High-throughput results deposited in PubChem by The Scripps Research Institute Molecular Screening Center.
HTR5A inv ctr – HTR5A inverse agonists in luminescence cell assay, primary screen, counter-screen for OPRM1-OPRD1 heterodimer inverse agonist project, full-deck HTS. 5-hydroxytryptamine receptor 5A (Homo sapiens), P47898. HTR5A cell line, inverse agonism. inhibition, % at 9.3 µM. actives 0.083% (n = 340,000). AID 504634, 2011; in the data active means inhibition mostly above about 23%, no sharp cut-off; inactive means mostly below about 18%
MOR-DOR ag-1 – agonists of OPRM1-OPRD1 heterodimerization, primary screen, cell-based, luminescence. activation, % at 9.3 µM. actives 0.3% (n = 340,000). AID 504326, 2011. cells. Mu-type opioid receptor (Homo sapiens) + Delta-type opioid receptor (Homo sapiens), …
HTR5A ag ctr – HTR5A agonists in luminescence cell assay, primary screen, counter-screen for OPRM1-OPRD1 heterodimer agonist project, full-deck HTS | AID 504692, 2011 | activation, % at 9.3 µM | actives 0.61% (n = 340,000) | cell-based; in the data active means activation mostly above about 9.5%, no sharp cut-off; inactive means mostly below about 7.6%
OPRM1-OPRD1 inv – inverse agonists of MOR-DOR heterodimerization, primary screen, cell-based, luminescence. actives 0.21% (n = 340,000). AID 504357, 2011. inhibition, % at 9.3 µM. Mu-type opioid receptor (Homo sapiens) + Delta-type opioid receptor (Homo sapiens), …. cell-based MOR-DOR heterodimer luminescence, inverse agonism; in the data active means inhibition above about 22%, passing the limit was not always enough
MOR-DOR ag-2 – OPRM1-OPRD1 heterodimerization promoters, counter-screen for HTR5A agonist project, cell-based, luminescence; activation, % at 9.3 µM; U2OS counter-screen cells, complementation luminescence, 3 h; actives 13% (n = 800); shares compounds with HTR5A ag ctr
HTR5A ag confirm – HTR5A agonists, retest of hits, confirmation, cell-based, luminescence; actives 17% (n = 800); HTR5A agonist cell assay; AID 504915, 2011; activation, % at 9.3 µM; shares compounds with HTR5A ag ctr; in the data active means activation above about 17%
Hits are given with their value; n = inactive; x = no result given. The list is not random: actives were taken first. Their share in the collection is about 1.1%. Unless noted, no stated cut-off is given here; in the data, active means activation above about 18%; inactive means the rest.

SMILES	HTR5A inv ctr	MOR-DOR ag-1	HTR5A ag ctr	OPRM1-OPRD1 inv	MOR-DOR ag-2	HTR5A ag confirm
Cc1cc([N+](=O)[O-])c(Cl)cc1NC(=O)C(C)C	n	n	n	n	x	x
COc1cccc(-n2c(O)c(C=NCCN3CCOCC3)c(=O)[nH]c2=O)c1	n	n	n	n	x	x
COc1ccc(CC(C)NC2CCCCCC2)cc1 (stereo not drawn)	n	n	n	n	x	x
CCCCCCCSc1cc(OC)c(CCN(C)C)cc1OC	n	n	n	n	x	x
COc1ccc(OC)c(N2C(=O)NC(=O)/C(=C/c3ccc([N+](=O)[O-])s3)C2=O)c1	n	n	n	n	x	x
COc1ccc2[nH]cc(CCN)c2c1	n	n	60	n	n	n
CC(N)Cc1c[nH]c2ccc(O)cc12 (stereo not drawn)	n	n	35	n	n	60
CN(C)C(=O)O/N=C(\N)COc1ccc(C(C)(C)C)cc1	n	n	29	n	n	n
Cc1cc(O)c2c(c1)OC(C)(C)C1=C2CC(C)CC1 (stereo not drawn)	n	n	15	n	n	n
COc1ccccc1CCNC1CCCCCC1	n	n	n	n	x	x
Cc1ccc(-c2nc(CS(=O)CC(=O)N3CCC4(CC3)OCCO4)c(C)o2)cc1 (stereo not drawn)	n	n	n	n	x	x
O=P(O)(Oc1ccccc1)OC(c1ccccc1)C(F)(F)F (stereo not drawn)	n	n	n	n	x	x
N#Cc1c(Br)n(C2OC(CO)C(O)C2O)c2ncnc(N)c12 (stereo not drawn)	n	n	81	n	32	24
c1ccc2c(CCNC3CCCCC3)c[nH]c2c1	n	n	25	n	n	36
CCc1ccccc1NC(=O)CNCc1ccccc1	n	n	n	n	x	x
Cc1[nH]c2ccc(OCc3ccccc3)cc2c1CCN	n	n	n	n	x	x
COC(=O)C1=C(c2cccc(C#N)c2)C[C@@H]2CC[C@H]1N2C(=O)NCCOc1ccccc1	n	n	n	n	x	x
CC(=O)OC1C2CCC1C(N1CCCCC1)CC2 (stereo not drawn)	n	n	n	n	x	x
c1ccc2c(NC3=NCCS3)cccc2c1	n	n	18	n	n	21
Cc1cc(N(CCCl)CCCl)ccc1/C=N/NC(=O)c1ccco1	n	n	n	n	x	x
CN1C[C@H](CO)C[C@@H]2c3cccc4[nH]cc(c34)C[C@H]21	n	n	16	n	n	23
Cc1[nH]c2ccc(O)cc2c1CCN	n	n	40	n	n	50
COc1ccc(P2(=O)Nc3ccccc3N2)cc1	n	n	n	n	x	x
CC[C@@H](CO)NC(=O)[C@@H]1C=C2c3cccc4c3c(cn4C)C[C@H]2N(C)C1	n	n	81	n	n	78
CCC(CO)(C(=O)OC1CC2CCC(C1)N2C)c1ccccc1 (stereo not drawn)	n	n	16	n	n	n
CC[C@@H](CO)NC(=O)[C@@H]1C=C2c3cccc4[nH]cc(c34)C[C@H]2N(C)C1	n	n	91	n	n	84
Nc1ccc(C2(c3ccc(N)cc3)c3ccccc3-c3ccccc32)cc1	n	n	44	n	23	27
CCC(CO)NC(=O)C1C=C2c3cccc4[nH]cc(c34)CC2N(C)C1 (stereo not drawn)	n	n	75	n	n	88
CC1(O)CCC2C3CCC4=CC(=O)CCC4(C)C34OC4CC21C (stereo not drawn)	n	n	n	n	x	x
COP(=O)(Cc1ccc(C#N)o1)OC	n	n	15	n	n	n
